Reference: the supplement of paper PMC3545927
This is one part of the list. The true hit rate is not given.

B1: HC513 (peptide)
chain: CAVGSSIASWAGNASASA
B2: HC2204 (peptide)
chain: CAEVVTSIWVAGNASASA
B3: HC694 (peptide)
chain: CAQTFLATCIAGNASASA
B4: HC154 (peptide)
chain: CAEVVTCTWVAGNASASA
B5: HC1041 (peptide)
chain: CAWAKHMWNFAGNASASA
B6: FS-2592 (peptide)
chain: CARRARFVSKAGNASASA
B7: FS-1773 (peptide)
chain: CARRARVVWCAGNASASA
B8: FS-3044 (peptide)
chain: CARQSRAPSKAGNASASA
B9: HC1514 (peptide)
chain: CATSCGNTLTAGNASASA
B10: FS-1426 (peptide)
chain: CATSNRQPRKAGNASASA
B11: FS-2542 (peptide)
chain: CAPFPRDVGKAGNASASA
B12: FS-273 (peptide)
chain: CALSSREARVAGNASASA
B13: FS-1380 (peptide)
chain: CAPFSRVPRKAGNASASA
B14: FS-616 (peptide)
chain: CALSSRVPRSAGNASASA
B15: FS-1103 (peptide)
chain: CAVSGRVPRSAGNASASA
B16: HC1389 (peptide)
chain: CAVYSTTSRSAGNASASA
B17: FS-828 (peptide)
chain: CALSSRTARSAGNASASA
B18: HC2130 (peptide)
chain: CAEVVVCCSMAGNASASA
B19: FS-559 (peptide)
chain: CARIGRTARSAGNASASA
B20: FS-764 (peptide)
chain: CAESGRENRSAGNASASA
B21: FS-688 (peptide)
chain: CALSSRHSRSAGNASASA
B22: FS-1435 (peptide)
chain: CAVSGRRNRSAGNASASA
B23: HC2151 (peptide)
chain: CADVVTSTWVAGNASASA
B24: HC666 (peptide)
chain: CALLGPADGMAGNASASA
B25: HC634 (peptide)
chain: CATYVYNHLTAGNASASA
B26: HC1669 (peptide)
chain: CAYEECSQHLAGNASASA
B27: HC2246 (peptide)
chain: CAEVVTSTWMAGNASASA
B28: FS-141 (peptide)
chain: CAQSSRQPRPAGNASASA
B29: FS-1145 (peptide)
chain: CANSKRKSRPAGNASASA
B30: FS-1106 (peptide)
chain: CAVSSRHRRAAGNASASA
B31: FS-1501 (peptide)
chain: CAVSSRKSRWAGNASASA
B32: FS-851 (peptide)
chain: CAQSSRHRRAAGNASASA
B33: HC496 (peptide)
chain: CAQWQVLPCSAGNASASA
B34: HC800 (peptide)
chain: CARTGVRTITAGNASASA
B35: HC180 (peptide)
chain: CARRGPRLGVAGNASASA
B36: FS-165 (peptide)
chain: CAGRSRDLRGAGNASASA
B37: FS-2657 (peptide)
chain: CAREKRELRQAGNASASA
B38: FS-2208 (peptide)
chain: CAREKREKIKAGNASASA
B39: FS-166 (peptide)
chain: CAGRSRELRQAGNASASA
B40: FS-735 (peptide)
chain: CAVNQRVRRAAGNASASA
B41: FS-741 (peptide)
chain: CAADPRTWRSAGNASASA
B42: FS-608 (peptide)
chain: CALIPRVRRAAGNASASA
B43: HC535 (peptide)
chain: CAENLVILNAAGNASASA
B44: FS-1360 (peptide)
chain: CALLQRVRRAAGNASASA
B45: FS-1298 (peptide)
chain: CAADPRVRRAAGNASASA
B46: WN2 (peptide)
chain: CAQKKRGGTAAGNASASA
B47: HC524 (peptide)
chain: CAADARVCSCAGNASASA
B48: FS-823 (peptide)
chain: CALLQRKKKLAGNASASA

Molecular target: furin, P09958
Sequence (P09958 whole entry): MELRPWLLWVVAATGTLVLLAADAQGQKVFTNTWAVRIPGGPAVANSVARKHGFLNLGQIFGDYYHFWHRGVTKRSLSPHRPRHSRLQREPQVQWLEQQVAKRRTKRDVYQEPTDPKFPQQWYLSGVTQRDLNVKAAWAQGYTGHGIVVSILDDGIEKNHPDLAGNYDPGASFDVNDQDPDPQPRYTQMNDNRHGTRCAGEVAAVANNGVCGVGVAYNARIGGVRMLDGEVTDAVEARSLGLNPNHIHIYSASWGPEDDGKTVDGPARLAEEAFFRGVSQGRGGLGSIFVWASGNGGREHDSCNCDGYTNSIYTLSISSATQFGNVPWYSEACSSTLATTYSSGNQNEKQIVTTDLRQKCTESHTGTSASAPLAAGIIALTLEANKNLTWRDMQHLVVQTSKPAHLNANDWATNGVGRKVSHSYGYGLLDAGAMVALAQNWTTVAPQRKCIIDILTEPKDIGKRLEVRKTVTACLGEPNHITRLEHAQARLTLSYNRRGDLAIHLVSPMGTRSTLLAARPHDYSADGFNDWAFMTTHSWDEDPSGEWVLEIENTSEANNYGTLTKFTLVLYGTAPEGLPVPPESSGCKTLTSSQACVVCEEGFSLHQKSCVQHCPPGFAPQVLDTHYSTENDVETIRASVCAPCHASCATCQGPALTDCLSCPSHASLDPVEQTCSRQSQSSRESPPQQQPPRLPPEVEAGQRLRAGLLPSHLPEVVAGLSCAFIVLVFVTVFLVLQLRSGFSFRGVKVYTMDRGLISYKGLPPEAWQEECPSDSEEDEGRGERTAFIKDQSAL
Assay: furin cleavage Z-score vs untreated control; higher = more cleavage, active = 3.5 or more, inactive = 1 or less, 8 variable residues between constant flanks
Summary of the method: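 To give the cleavage Z-score, log read counts were set against furin-free reactions, lowess-adjusted and scaled by median absolute deviation. These counts came from PCR adapter-tagged, sequenced DNA released when purified furin cut 8-mer peptides fused to a cDNA oligonucleotide and held on magnetic beads by their N-terminus. Digests were 0.01 ml, 1:10 enzyme:substrate, in 50 mM HEPES pH 7.5 with CaCl2 and NaCl, for 7.5, 15 or 30 min.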

Sequence	furin cleavage Z-score (7.5 min)	furin cleavage Z-score (15 min)	furin cleavage Z-score (30 min)
B1	1.24	0.758 (inactive)	1.42
B2	-1.22 (inactive)	-0.886 (inactive)	-0.589 (inactive)
B3	-1.16 (inactive)	1.03	0.494 (inactive)
B4	0.26 (inactive)	0.377 (inactive)	0.00628 (inactive)
B5	2.37	1.51	-0.0839 (inactive)
B6	1.79	3.6 (active)	4.51 (active)
B7	-0.495 (inactive)	-0.908 (inactive)	-1.05 (inactive)
B8	-0.34 (inactive)	-1.03 (inactive)	0.0856 (inactive)
B9	0.831 (inactive)	-1.07 (inactive)	0.652 (inactive)
B10	0.777 (inactive)	2.06	3.28
B11	0.749 (inactive)	0.654 (inactive)	-0.494 (inactive)
B12	0.397 (inactive)	1.38	-0.0178 (inactive)
B13	4.53 (active)	5.54 (active)	7.08 (active)
B14	10.7 (active)	10.8 (active)	8.57 (active)
B15	8.22 (active)	7.59 (active)	5.91 (active)
B16	0.122 (inactive)	-0.119 (inactive)	-0.531 (inactive)
B17	10.9 (active)	12.5 (active)	10.5 (active)
B18	0.168 (inactive)	-0.257 (inactive)	-0.566 (inactive)
B19	14.2 (active)	12.8 (active)	11.2 (active)
B20	0.222 (inactive)	0.598 (inactive)	-0.14 (inactive)
B21	7.04 (active)	9.83 (active)	7.06 (active)
B22	7.11 (active)	8.52 (active)	7.39 (active)
B23	0.471 (inactive)	-0.0629 (inactive)	0.991 (inactive)
B24	-0.849 (inactive)	-0.827 (inactive)	-0.909 (inactive)

Sequence	furin cleavage Z-score (7.5 min)	furin cleavage Z-score (15 min)	furin cleavage Z-score (30 min)
B25	-0.232 (inactive)	0.658 (inactive)	0.0846 (inactive)
B26	1.21	0.943 (inactive)	2.11
B27	1.57	0.473 (inactive)	0.947 (inactive)
B28	-0.311 (inactive)	-0.656 (inactive)	-0.417 (inactive)
B29	-2.35 (inactive)	0.946 (inactive)	-1.84 (inactive)
B30	12.3 (active)	12.4 (active)	10.3 (active)
B31	3.21	3.75 (active)	5.97 (active)
B32	13.1 (active)	12.7 (active)	10.3 (active)
B33	-0.675 (inactive)	0.494 (inactive)	0.276 (inactive)
B34	-0.25 (inactive)	-0.718 (inactive)	-0.285 (inactive)
B35	-0.669 (inactive)	-0.347 (inactive)	-0.923 (inactive)
B36	-0.794 (inactive)	-0.817 (inactive)	-1.52 (inactive)
B37	9.73 (active)	13.3 (active)	9.26 (active)
B38	-0.771 (inactive)	-0.626 (inactive)	0.291 (inactive)
B39	2.87	2.42	4.09 (active)
B40	10 (active)	8.42 (active)	8.51 (active)
B41	-0.983 (inactive)	1.45	-0.478 (inactive)
B42	9.17 (active)	10.3 (active)	8.48 (active)
B43	-0.56 (inactive)	-1.45 (inactive)	0.00797 (inactive)
B44	3.77 (active)	3.58 (active)	3.76 (active)
B45	10.1 (active)	8.47 (active)	8.31 (active)
B46	-0.625 (inactive)	-0.389 (inactive)	0.122 (inactive)
B47	0.17 (inactive)	-2.96 (inactive)	-3.71 (inactive)
B48	0.0701 (inactive)	0.355 (inactive)	-0.31 (inactive)
